According to the supplement of paper PMC12350171:
Counter-ions that a name gives are not always drawn. A number with no mark means an inactive call.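 The calls were made as follows: active = AUC significantly below DMSO controls by Student t-fit with adjusted P under 0.01; inactive = not significantly reduced.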

What follows are compounds tested on Haemophilus parainfluenzae (assay: growth AUC normalised to DMSO control (fraction of control); higher = less growth inhibition, active = hit call of the paper). Conditions: 20 µM.
How it was run: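 Pathogens were passaged twice under anaerobic conditions, then inoculated into pre-reduced mGAM plates at a starting OD578 of 0.01, with compound at 20 μM and 1% DMSO, and sealed with breathable membranes. For Haemophilus parainfluenzae, the medium was supplemented with hemin and NAD. OD578 was read every hour for 24 h in three biological replicates. Growth-curve AUC was calculated by the trapezoidal rule up to the exponential-to-stationary transition and normalised to DMSO controls on the same plate.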

| SMILES | growth AUC normalised to DMSO control |
| --- | --- |
| C[C@@H]1[C@H](O)[C@@H](C)/C=C/C=C/C=C/C=C/C=C/C=C/C=C/[C@H](O[C@@H]2O[C@H](C)[C@@H](O)[C@H](N)[C@@H]2O)C[C@@H]2O[C@](O)(C[C@@H](O)C[C@@H](O)[C@H](O)CC[C@@H](O)C[C@@H](O)CC(=O)O[C@H]1C)C[C@H](O)[C@H]2C(=O)O [Amphotericin B] | 1.09 |
| CCN(CC)CCOCCOC(=O)C1(c2ccccc2)CCCC1 [Carbetapentane citrate] | 1 |
| CC(=O)Nc1nnc(S(N)(=O)=O)s1 [Acetazolamide] | 0.959 |
| CN1CCC[C@@H]1CCO[C@](C)(c1ccccc1)c1ccc(Cl)cc1 [Clemastine fumarate] | 0.973 |
| Clc1ccc(CCC(Cn2ccnc2)Sc2c(Cl)cccc2Cl)cc1 (stereo not drawn) [Butoconazole nitrate] | 0.97 |
| NS(=O)(=O)c1cc2c(cc1Cl)NC(CC1CCCC1)NS2(=O)=O (stereo not drawn) [Cyclopenthiazide] | 0.982 |
| Cc1ccccc1OCC(O)CO (stereo not drawn) [Mephenesin] | 0.93 |
| NCCCCCC(=O)O [Aminocaproic acid] | 1.1 |
| CC(=O)OCC(=O)[C@@]1(O)[C@H](C)C[C@H]2[C@@H]3CCC4=CC(=O)C=C[C@]4(C)[C@@]3(F)[C@@H](O)C[C@@]21C [Dexamethasone acetate] | 1.03 |
| CN(C)CCC=C1c2ccccc2COc2ccccc21 [Doxepin hydrochloride] | 0.972 |
| O=C(O)Cc1sc(-c2ccccc2)nc1-c1ccc(Cl)cc1 [Fentiazac] | 1.03 |
| CC1(C)O[C@@H]2C[C@H]3[C@@H]4C[C@H](F)C5=CC(=O)C=C[C@]5(C)[C@@]4(F)[C@@H](O)C[C@]3(C)[C@]2(C(=O)CO)O1 [Fluocinolone acetonide] | 0.995 |
| O=C(O)COCCN1CCN(C(c2ccccc2)c2ccc(Cl)cc2)CC1 (stereo not drawn) [Cetirizine dihydrochloride] | 0.943 |
| CCCNC(C)C(=O)Nc1ccccc1C (stereo not drawn) [Prilocaine hydrochloride] | 1.01 |
| CCCCC(CC)CN1CN(CC(CC)CCCC)CC(C)(N)C1 (stereo not drawn) [Hexetidine] | 1.08 |
| CC(c1cc2ccccc2s1)N(O)C(N)=O (stereo not drawn) [Zileuton] | 0.909 |
| Fc1ccc(C(c2ccc(F)cc2)N2CCN(C/C=C/c3ccccc3)CC2)cc1 [Flunarizine dihydrochloride] | 0.97 |
| CC1=Nc2ccc(Cl)cc2S(=O)(=O)N1 [Diazoxide] | 1.05 |
| COc1ccc(C(=O)NCc2ccc(OCCN(C)C)cc2)cc1OC [Itopride] | 0.993 |
| Cc1ccnc(NS(=O)(=O)c2ccc(N)cc2)n1 [Sulfamerazine] | 0.994 |
| CC[C@H]1OC(=O)[C@H](C)[C@@H](O[C@H]2C[C@@](C)(OC)[C@@H](O)[C@H](C)O2)[C@H](C)[C@@H](O[C@@H]2O[C@H](C)C[C@H](N(C)C)[C@H]2O)[C@](C)(OC)C[C@@H](C)C(=O)[C@H](C)[C@@H](O)[C@]1(C)O [Clarithromycin] | 0.0384 (active) |
| Cc1cc(/C=C/c2ccc3cc(N(C)C)ccc3[n+]2C)c(C)n1-c1ccccc1 [Pyrvinium pamoate] | 1.06 |
| CO[C@H]1/C=C/O[C@@]2(C)Oc3c(C)c(O)c4c(O)c(c(/C=N/N5CCN(C)CC5)c(O)c4c3C2=O)NC(=O)/C(C)=C\C=C\[C@H](C)[C@H](O)[C@@H](C)[C@@H](O)[C@@H](C)[C@H](OC(C)=O)[C@@H]1C [Rifampicin] | 0.0335 (active) |
| CN1C(C(=O)Nc2ccccn2)=C(O)c2ccccc2S1(=O)=O [Piroxicam] | 1.01 |
| CC(C)N1CCN(c2ccc(OCC3COC(Cn4cncn4)(c4ccc(Cl)cc4Cl)O3)cc2)CC1 (stereo not drawn) [Terconazole] | 1.03 |
| CCOc1ccc(NC(C)=O)cc1 [Phenacetin] | 0.924 |
| CCN1CCN(C(=O)N[C@@H](C(=O)N[C@@H]2C(=O)N3[C@@H]2SC(C)(C)[C@@H]3C(=O)O)c2ccccc2)C(=O)C1=O [Piperacillin sodium salt] | 0.0495 (active) |
| NC[C@@H]1O[C@H](O[C@H]2[C@@H](O)[C@H](O[C@@H]3[C@@H](O)[C@H](N)C[C@H](N)[C@H]3O[C@H]3O[C@H](CO)[C@@H](O)[C@H](O)[C@H]3N)O[C@@H]2CO)[C@H](N)[C@@H](O)[C@@H]1O [Paromomycin sulfate] | 0.88 |
